Only a selection was taken, and hits are over-represented in it overall.
Tgondii IFNg: T. gondii growth inhibition with IFN-gamma, primary screen, cell-based; 69,000 tested, 3.8% active; activity change, negative = inhibition, % (test concentration not listed); Toxoplasma gondii growth in IFN-gamma-treated host cells; active compounds read low; in the data active means activity change below about -70%, passing the limit was not always enough;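 further: host cells are HeLa cells infected with Toxoplasma gondii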
A number is an active result; ! = not confirmed by another sample.

Results for O=C1CCC2(CCN(C(=O)C3CCOCC3)CC2)CN1 ?
Tgondii IFNg: inactive

What do the screens show for `Cc1cc(C)cc(CSCC(=O)N2CCCC(N(C)C)CC2)c1` (configuration not stated)?
Tgondii IFNg: inactive

How did CN1C(=O)c2cc(NC(=O)c3cccc(F)c3)ccc2OC[C@H]2O[C@@H](CC(=O)NCC3CCCCC3)CC[C@H]21 do in these assays?
Tgondii IFNg: -77!

Results for O=C(c1ccc(F)cc1F)N1CCC(c2nc3ccc(-c4cccnc4)cn3n2)CC1 ?
Tgondii IFNg: inactive

What do the screens show for `CCc1nc(-c2cc(C(=O)N(C)CC)c3ccccn23)cs1`?
Tgondii IFNg: inactive

How did O=C(CCN1CCCO1)N1CCOc2c(O)cc(-c3cccnc3)cc2C1 do in these assays?
Tgondii IFNg: inactive

How did CC1CN(C)CCC1CCc1ccc(NC(=O)CC2NC(=O)c3ccccc32)cc1 (configuration not stated) do in these assays?
Tgondii IFNg: inactive

How did CC1(C(=O)N2CCC3(C2)c2ccccc2S(=O)(=O)N3Cc2ccc(F)cc2)CC1 (configuration not stated) do in these assays?
Tgondii IFNg: inactive

Results for O=C1CCCCN1CCC(=O)N(Cc1ccsc1)CC1CCCO1 (configuration not stated) ?
Tgondii IFNg: inactive

Results for O=C(Nc1cccc(F)c1)N1CC(C(=O)N2CCOCC2)C2(CCOCC2)C1 (configuration not stated) ?
Tgondii IFNg: inactive

What do the screens show for `CCN1C(=O)CCc2cc(NC(=O)c3ccc(F)cc3)ccc21`?
Tgondii IFNg: inactive

What do the screens show for `CN(Cc1cccnc1)C1CCN(C(=O)c2ccoc2)C(C(=O)O)C1` (configuration not stated)?
Tgondii IFNg: inactive

How did CN(C)CCN1[C@@H]2CCN(C(=O)c3ccn[nH]3)CC[C@@H]2Oc2ccccc2S1(=O)=O do in these assays?
Tgondii IFNg: inactive

How did CN(Cc1cccnc1)C1CCN(C(=O)c2cnccn2)C(C(=O)O)C1 (configuration not stated) do in these assays?
Tgondii IFNg: inactive

How did Cc1cc(C)cc(NC(=O)Cn2ncc3c(N4CCCC4)ncnc32)c1 do in these assays?
Tgondii IFNg: inactive

How did CN1CC2(CCN(C(=O)c3cnc(N4CCOCC4)nc3)C2)OC1=O (configuration not stated) do in these assays?
Tgondii IFNg: inactive

How did COc1ccc(-c2nc(C)c(CCNS(=O)(=O)c3ccc(C)c(C)c3)s2)cc1OC do in these assays?
Tgondii IFNg: inactive

Results for C=CCN1C(=O)CC(c2cnn(C)c2)C12CCN(CC(=O)N(C)C)CC2 (configuration not stated) ?
Tgondii IFNg: inactive

How did CO[C@@H]1CN(C)C(=O)c2cc(NC(=O)c3ccc(Oc4ccccc4)cc3)ccc2OC[C@@H](C)NC[C@H]1C do in these assays?
Tgondii IFNg: -119

Results for CN(C)S(=O)(=O)c1ccc2c(c1)cc(C(=O)NCc1ccccc1)n2Cc1ccncc1 ?
Tgondii IFNg: inactive

Results for COc1ccc(CNC(=O)CN2C(=O)CCc3cc(Br)ccc32)cc1 ?
Tgondii IFNg: inactive

How did Cc1cccc(C2CCCN(c3ncccn3)C2)n1 (configuration not stated) do in these assays?
Tgondii IFNg: inactive

What do the screens show for `CCc1ccc(S(=O)(=O)c2cnc(N3CCC(C(N)=O)(N4CCCCC4)CC3)nc2N)cc1`?
Tgondii IFNg: -78.4

How did CCN1c2cc(C)ccc2-n2cccc2C12CCN(S(=O)(=O)c1ccc(OC)c(OC)c1)CC2 do in these assays?
Tgondii IFNg: inactive

Results for CCCN1C(=O)CCc2cc(NC(=O)c3ccc(CC)cc3)ccc21 ?
Tgondii IFNg: inactive

How did CCOC(=O)c1c(NC(=O)c2c(C)nn(-c3ccccc3)c2Cl)sc(C)c1C do in these assays?
Tgondii IFNg: inactive

What do the screens show for `COc1ccc(-c2ccc(C(=O)N3CCCC(c4ccccc4)CC3)cn2)cc1` (configuration not stated)?
Tgondii IFNg: inactive

Results for CC(=O)c1ccc(CN2CCCN(c3ccc(F)cc3)CC2)cc1 ?
Tgondii IFNg: inactive

How did Cc1ccc(-c2coc(-c3ccc(NC(=O)c4cccs4)cc3)n2)cc1 do in these assays?
Tgondii IFNg: inactive

Results for CCCNc1c(C(=O)OC)c(=O)[nH]c2c(Cl)cccc12 ?
Tgondii IFNg: inactive

How did Cc1ccc(S(=O)(=O)Cc2nc(-c3ccc(C(=O)NCc4cccnc4)cc3)oc2C)cc1 do in these assays?
Tgondii IFNg: -113!

Results for CCN(CC)C(=O)CN1CCC(Cc2cc(NC3CCCC3)nc(C)n2)CC1 ?
Tgondii IFNg: inactive

How did CC(C)NC(=O)c1ccc2ncnc(N3CCCCC3)c2c1 do in these assays?
Tgondii IFNg: inactive

How did CCNC(=O)C1(Cc2ccccc2-c2cccc(F)c2)CCN(C(=O)Cn2cncn2)CC1 do in these assays?
Tgondii IFNg: inactive

Results for O=c1[nH]nc(-c2cc3c(s2)CCCC3)o1 ?
Tgondii IFNg: -99.6

What do the screens show for `Cc1cccc(-c2nc(NC(=O)N3CCC(Oc4cccnc4)CC3)n[nH]2)c1`?
Tgondii IFNg: inactive

Results for CCN1c2cc(C)ccc2-n2cccc2C12CCN(S(=O)(=O)c1ccc(C(C)(C)C)cc1)CC2 ?
Tgondii IFNg: inactive

How did CCc1c(C)[nH]n2c(=O)cc(Cc3ccc(F)cc3)nc12 do in these assays?
Tgondii IFNg: -102.5

How did COc1ccc(-c2nc(Cn3nnc(C(=O)Nc4ccc(Cl)c(Cl)c4)c3C)c(C)o2)c(OC)c1 do in these assays?
Tgondii IFNg: inactive

Results for C=CC(=O)Nc1cccc(Nc2nc(Nc3ccc(N4CCN(C(C)=O)CC4)cc3OC)ncc2C(F)(F)F)c1 ?
Tgondii IFNg: inactive

How did COc1cc2[nH]c3c(=O)n(CC(=O)NCc4ccncc4)cnc3c2cc1OC do in these assays?
Tgondii IFNg: inactive

What do the screens show for `O=C(c1cc(C2CC2)[nH]n1)N1C[C@@H]2C3CCC(CC3)[C@@H]2C1`?
Tgondii IFNg: inactive

How did CN(Cc1ncc[nH]1)C(=O)c1cnc(Nc2ccccc2)nc1 do in these assays?
Tgondii IFNg: inactive

Results for CC1CCN(C(=O)c2nc(-c3cccc(F)c3)n3c2CCCCC3)CC1 ?
Tgondii IFNg: inactive

How did CCn1c(CC2CCNCC2)nn(CC2CC(c3ccccc3)=NO2)c1=O (configuration not stated) do in these assays?
Tgondii IFNg: inactive

Results for O=C(Cn1ncc2c(N3CCN(c4ccccc4)CC3)ncnc21)Nc1ccccc1Cl ?
Tgondii IFNg: inactive

How did COc1ccc(CNC(=O)Cn2c(=O)cc(-c3nc(C4CC4)no3)c3ccccc32)cc1 do in these assays?
Tgondii IFNg: inactive

What do the screens show for `CCc1ccccc1NC(=O)c1nnn(Cc2nc(-c3cccc(OC)c3OC)oc2C)c1C`?
Tgondii IFNg: -84.5

What do the screens show for `COc1ccccc1/C=C/CN1CC2CCCN2C[C@H]1C` (some centres not stated)?
Tgondii IFNg: -79

What do the screens show for `Cc1nc(-c2cnccn2)sc1C(=O)Nc1ccc(N2CCOCC2)cc1`?
Tgondii IFNg: inactive

Results for Cn1cncc1CN1CCOC2(CCCN(c3cccc(F)c3)C2)C1 (configuration not stated) ?
Tgondii IFNg: inactive

How did C[C@H]1[C@H](OC(=O)CCC(=O)O)O[C@@H]2O[C@@]3(C)CC[C@H]4[C@H](C)CC[C@@H]1[C@@]24OO3 do in these assays?
Tgondii IFNg: -80

Results for C#Cc1cccc(Nc2ncnc3cc(OC)c(OCCCCCCC(=O)NO)cc23)c1 ?
Tgondii IFNg: -80

What do the screens show for `Cc1cnccc1N1CCN(S(=O)(=O)NCc2ccccc2)CC1`?
Tgondii IFNg: inactive

Results for CCOc1ccccc1NC(=O)c1nnn(Cc2nc(-c3cccc(OC)c3OC)oc2C)c1C ?
Tgondii IFNg: -79

How did Cn1cc(-c2ncnc3c2CCN(C(N)=O)CC3)cn1 do in these assays?
Tgondii IFNg: inactive

From PubChem BioAssay
